A number with no mark means an inactive call. Active and inactive are the calls of the source. Unless noted, no stated cut-off is given here; in the data, active means inhibition above about 25%; inactive means the rest.

The values below come from PubChem BioAssay.

For experiment [1], the target named is Nuclear receptor coactivator 1 (Homo sapiens) (UniProt Q15788). Put plainly: SRC1 coactivator transcriptional activity inhibitors, confirmation, cell-based, luminescence, quadruplicate (AID 588820;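 active means mean inhibition above 46.68%, the untreated control wells mean plus 3 SD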;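 further: 0% = DMSO wells and 100% = gossypol 36 µM treated wells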). To be noted: HEK293 GAL4-SRC1 luciferase reporter, at 3.6 µM, stronger effect = higher value.
Chain of Nuclear receptor coactivator 1 (Homo sapiens) (Q15788 whole entry, looked up, the tested form may be a part): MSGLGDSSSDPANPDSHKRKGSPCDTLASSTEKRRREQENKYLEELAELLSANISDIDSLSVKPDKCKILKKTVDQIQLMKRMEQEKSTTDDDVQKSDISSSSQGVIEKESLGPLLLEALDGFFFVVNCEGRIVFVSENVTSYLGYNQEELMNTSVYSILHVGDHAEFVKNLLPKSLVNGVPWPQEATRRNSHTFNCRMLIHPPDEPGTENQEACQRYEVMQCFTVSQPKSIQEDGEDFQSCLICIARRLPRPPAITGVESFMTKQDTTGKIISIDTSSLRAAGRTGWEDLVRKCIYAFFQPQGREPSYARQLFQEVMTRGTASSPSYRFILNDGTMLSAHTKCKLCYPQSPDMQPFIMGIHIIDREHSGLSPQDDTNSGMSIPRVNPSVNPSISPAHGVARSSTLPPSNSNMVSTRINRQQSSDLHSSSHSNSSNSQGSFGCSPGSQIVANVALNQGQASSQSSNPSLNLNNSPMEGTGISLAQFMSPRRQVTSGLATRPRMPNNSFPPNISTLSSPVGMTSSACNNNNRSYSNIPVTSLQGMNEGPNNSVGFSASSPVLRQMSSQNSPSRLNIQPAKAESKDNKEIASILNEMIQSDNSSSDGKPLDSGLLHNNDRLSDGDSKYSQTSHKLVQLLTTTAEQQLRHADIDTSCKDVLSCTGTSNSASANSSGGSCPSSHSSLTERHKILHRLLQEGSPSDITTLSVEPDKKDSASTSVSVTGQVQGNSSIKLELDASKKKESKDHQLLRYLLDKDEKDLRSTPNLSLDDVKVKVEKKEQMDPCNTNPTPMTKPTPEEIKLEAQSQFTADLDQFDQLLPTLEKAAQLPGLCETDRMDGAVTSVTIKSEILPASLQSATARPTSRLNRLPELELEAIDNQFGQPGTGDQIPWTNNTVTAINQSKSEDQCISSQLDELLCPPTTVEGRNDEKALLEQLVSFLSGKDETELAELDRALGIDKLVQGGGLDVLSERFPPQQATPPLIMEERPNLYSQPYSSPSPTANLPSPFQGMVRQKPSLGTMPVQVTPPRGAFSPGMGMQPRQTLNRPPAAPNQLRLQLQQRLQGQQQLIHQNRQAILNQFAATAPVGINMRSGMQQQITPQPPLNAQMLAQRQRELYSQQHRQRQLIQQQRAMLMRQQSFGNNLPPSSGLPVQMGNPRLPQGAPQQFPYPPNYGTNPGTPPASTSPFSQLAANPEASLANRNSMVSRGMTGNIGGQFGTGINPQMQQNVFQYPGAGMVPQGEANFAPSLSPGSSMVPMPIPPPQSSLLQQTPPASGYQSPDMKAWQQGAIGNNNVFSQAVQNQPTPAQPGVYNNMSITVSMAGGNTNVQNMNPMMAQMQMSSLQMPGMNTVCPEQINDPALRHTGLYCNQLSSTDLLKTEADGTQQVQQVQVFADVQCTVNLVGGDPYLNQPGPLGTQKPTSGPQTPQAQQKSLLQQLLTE
The nature of experiment [2]: VP16 transactivation inhibitors, counter-screen for SRC1 inhibitor project, cell-based, luminescence, high throughput (AID 588824). The conditions noted are these: cell-based VP16 transactivation luciferase luminescence; at 3.6 µM; stronger effect = higher value. (In general: A counterscreen serves to expose hits that act by an unwanted route or on another target.)

The term inhibition denotes the relative decrease from the control value, in per cent. Turning to `O=C(Nc1ccc(Oc2ccccc2)cc1)c1ccc2sc([C@H]3C[C@H](O)[C@@H](CO)O3)nc2c1`, the values for the inhibition in experiment [1] and in experiment [2] were -13.8% and 19.3%, respectively.
Regarding `CC(C)(C)OC(=O)N(CCc1ccccc1)Cc1ccc(OCc2cccc(NC(=O)C3CCCC3)c2)cc1`, the inhibition in experiment [1] is -0.88%; in experiment [2], -7.49%.
As for `Cc1ccc(Cc2c(-c3ccco3)nc3c4ccccc4ccn23)cc1`, the inhibition in experiment [1] is -81.9%; in experiment [2], -34.6%.
In the same order, the values of `CCC(C)C(=O)Nc1nc(C)c(-c2csc(Nc3cc(Cl)ccc3OC)n2)s1` (stereo unspecified) are -14.5% and -1.24%.
Consider `Cc1ccc2nc(C)c3c(c2c1)N(c1ccc(F)cc1)CC3`, for which the inhibition in experiment [1] was 16.4%; in experiment [2] it was 30.5% (active).
In the same order, the values of `C/C(=N\NC(=O)C(C)Oc1ccc([N+](=O)[O-])cc1)c1ccccn1` (stereo unspecified) are -226% and 45.6% (active).
Regarding `CCCCC(=O)NC(c1ccc(N(CC)CC)cc1)c1ccc2cccnc2c1O` (stereo unspecified), the inhibition was 69.3% (active) in experiment [1] and 63.8% (active) in experiment [2].
In the same order, the values of `CC(O)c1nc2cc([N+](=O)[O-])ccc2n1Cc1ccccc1` (stereo unspecified) are -1.46% and -6.35%.
With `COc1cc(/C=C/C(=O)Nc2ccc3nc4n(c(=O)c3c2)CCCC4)cc(OC)c1OC`, the inhibition in experiment [1] was -22.6%; in experiment [2], -26.8%.
As to `COc1ccccc1C(=O)N(Cc1ccc(C)o1)C1CCS(=O)(=O)C1` (stereo unspecified), the results for the inhibition in experiment [1] and in experiment [2] were -7.5% and 3.3%, respectively.
On to `O=C(Nc1cccc(F)c1)/C(=C\c1ccco1)NC(=O)c1ccco1`, for which the results for the inhibition in experiment [1] and in experiment [2] were -13.4% and -7.03%, respectively.
In the same order, the values of `Nc1nc(Cl)nc2ccc(Br)cc12` are -6.1% and -0.41%.
In the case of `CCCCCCCC[n+]1c(C)n(-c2ccccc2)c2ccc(NC(C)=O)cc21`, the inhibition in experiment [1] is 15.6%; in experiment [2], 19.2%.
As for `CC(=O)c1cn(CCOc2cc(C)ccc2C)c2ccccc12`, the inhibition in experiment [1] was -27%; in experiment [2], 33.7% (active).
With `CC1CCCCN1c1ncnc2ccccc12` (stereo unspecified), the inhibition in experiment [1] was 18.5%; in experiment [2], 17.9%.
With `CSc1ccc(CN2CCN(C(=O)CC(C)C)CC2)cc1`, the results for the inhibition in experiment [1] and in experiment [2] were -3.21% and -2.54%, respectively.
In the same order, the values of `CC(C)N1C(=O)c2ccccc2N(Cc2ccccc2)S1(=O)=O` are -4.94% and 1.81%.
On to `COc1cccc(CNC(=O)C2CCCN(S(C)(=O)=O)C2)c1` (stereo unspecified), for which the inhibition was -0.5% in experiment [1] and 8.47% in experiment [2].
For the molecule `CC(=O)c1cccc(NC(=O)COc2cc3oc(=O)c(CC(C)O)c(C)c3cc2Cl)c1` (stereo unspecified), the inhibition is 28.4% in experiment [1] and 22% in experiment [2].
As for `COc1cc(C(=O)Nc2cccc(-c3cn4cccnc4n3)c2)cc(OC)c1OC`, the inhibition in experiment [1] is -27.4%; in experiment [2] it was -27.3%.
As for `c1cc2c(cn1)cnc1cscc12`, the inhibition in experiment [1] was 40.9%; in experiment [2] it was 7.33%.
As to `CCOC(=O)C1(Cc2cccc(Cl)c2)CCCN(C(=O)c2ccoc2C)C1` (stereo unspecified), the inhibition in experiment [1] is -4.52%; in experiment [2], -3.85%.
As to `CCOP(=O)(OCC)C(NC(=O)c1cccs1)c1ccccc1` (stereo unspecified), the inhibition in experiment [1] is -44.8%; in experiment [2], -3.21%.
In the same order, the values of `CCCC(=O)N1CCCC(c2cc(C(=O)Nc3ccccc3)no2)C1` (stereo unspecified) are -49.1% and -30.6%.
In the same order, the values of `Cc1ccc(CNc2ncnc3ccc(-c4ccc(CO)o4)cc23)o1` are 11.8% and 14.7%.
Turning to `COc1ccc(NC(=O)/C(C#N)=C\c2cc(C)n(-c3ccc4c(c3)OCO4)c2C)cc1`, the inhibition was -34.8% in experiment [1] and 30.7% (active) in experiment [2].
`c1cncc(CNC2CCCc3ccccc32)c1` (stereo unspecified): the inhibition is 0.67% in experiment [1] and -8.78% in experiment [2].
Take `COc1cccc(CNc2nc3cc(-c4ccsc4)sc3c(=O)n2C)c1OC`: the values for the inhibition in experiment [1] and in experiment [2] were -0.05% and 25.6% (active), respectively.
In the same order, the values of `O=C1NCCc2c1[nH]c1ccc([N+](=O)[O-])cc21` are 23.1% and 18.1%.
Take `COc1ccc(NC(=O)CCn2c(=S)[nH]c3ccccc3c2=O)cc1`: the inhibition is 2.22% in experiment [1] and 0.97% in experiment [2].
In the same order, the values of `Cc1nc2ccccc2c2oc(C(=O)Nc3ccc(C(C)C)cc3)cc12` are -6.16% and -1.6%.
Turning to `Cc1cccc(C)c1NC(=O)CN(C)CC(=O)Nc1ccc(F)c(Cl)c1`, the inhibition was 4.35% in experiment [1] and 11.2% in experiment [2].
Regarding `CN1CCN(c2ccc(CNS(=O)(=O)c3ccc(F)cc3Cl)cc2)CC1`, the inhibition is -2.89% in experiment [1] and -5.39% in experiment [2].
In the same order, the values of `Cc1cc(NC(=O)CN2CCN(S(=O)(=O)c3ccc4ccccc4c3)CC2)no1` are -3.08% and -1.04%.
Take `c1ccc(CC2CCN(c3ncnc4sccc34)CC2)cc1`: the inhibition was -13.8% in experiment [1] and 29.4% (active) in experiment [2].
For `COc1ccc(CNC(=O)c2ccc(N3CCC4(CC3)CC(c3ccc(Cl)cc3)=NO4)c([N+](=O)[O-])c2)cc1`, the inhibition in experiment [1] was 6.27%; in experiment [2] it was 28.2% (active).
As to `CS(=O)(=O)c1ccc(C(=O)OCC(=O)NC(=O)Cc2ccccc2)cc1`, the results for the inhibition in experiment [1] and in experiment [2] were -5.88% and -3.13%, respectively.
Turning to `Cc1sc2ncn3ncnc3c2c1C`, the inhibition in experiment [1] was 37.9%; in experiment [2], 27.7% (active).
Take `COc1ccc(-n2c(SC(C)C(=O)Nc3ncc(Cl)cc3Cl)nc3ccccc32)cc1` (stereo unspecified): the inhibition in experiment [1] was 35.4%; in experiment [2] it was 79.4% (active).
On to `O=C(CCCCC(=O)NN=Cc1ccccc1O)NN=Cc1ccccc1O`, for which the results for the inhibition in experiment [1] and in experiment [2] were 37.3% and 39% (active), respectively.
`Cc1cccc(NC(=O)CSc2nnc(NC(=O)C3CC3)s2)c1C`: the values for the inhibition in experiment [1] and in experiment [2] were -3.25% and 6.7%, respectively.
In the same order, the values of `CCOc1ccc(CCN2C(=S)N([C@@H](Cc3ccc(O)cc3)CN3CCC[C@@H]3CN3C(=S)NC[C@@H]3CC(C)C)C[C@@H]2CC(C)C)cc1` are -13% and -0.17%.
In the same order, the values of `CCOC(=O)N1CCN(C2=Nc3cccc4cccc2c34)CC1` are -13.8% and -0.04%.
Consider `COc1ccc(CCC(C)NCc2cc(OC)cc(OC)c2)cc1` (stereo unspecified), for which the inhibition was -28.3% in experiment [1] and -6.4% in experiment [2].
With `COc1ccc(Nc2ncnc3ccc(C)cc23)cc1`, the inhibition was 26.8% in experiment [1] and 15.7% in experiment [2].
For `Cc1nc(N/N=C/c2ccc(O)cc2O)cc(N2CCOCC2)n1`, the values for the inhibition in experiment [1] and in experiment [2] were -26.5% and -14.6%, respectively.
Consider `O=C(Nc1ccncc1)c1cccc(S(=O)(=O)N2CCc3ccccc32)c1`, for which the inhibition in experiment [1] was -21.8%; in experiment [2], 27.9% (active).
Turning to `CCOc1ccc(NC(=O)c2ccc(CN3CCc4ccccc4C3)cc2)cc1`, the figures for the inhibition in experiment [1] and in experiment [2] were -25.7% and 36.5% (active), respectively.
